Giardia FBPA inh-1: qHTS Assay for Inhibitors of Fructose-1,6-bisphosphate Aldolase from Giardia Lamblia. A8B2U2. purified Giardia FBPA. Potency, µM (series often up to 59.6 µM), for the others: at the highest dose activity, negative = inhibition, hits mostly inhibitors. 0.71% of 290,000 active; also: % is scaled to controls: 0 for no effect and ±100 for the full control effect; nearly all actives have a fitted effect of over 55% in size
Target sequence (A8B2U2 whole entry, looked up): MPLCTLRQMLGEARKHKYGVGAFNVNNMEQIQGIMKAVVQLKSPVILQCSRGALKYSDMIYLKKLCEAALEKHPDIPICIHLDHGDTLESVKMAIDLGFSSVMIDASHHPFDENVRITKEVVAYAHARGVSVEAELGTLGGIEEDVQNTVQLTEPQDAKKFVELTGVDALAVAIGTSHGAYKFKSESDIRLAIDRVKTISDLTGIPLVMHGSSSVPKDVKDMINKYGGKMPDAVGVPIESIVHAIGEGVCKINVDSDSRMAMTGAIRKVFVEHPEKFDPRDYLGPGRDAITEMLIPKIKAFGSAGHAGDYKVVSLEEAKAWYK
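Giardia FBPA (40 nM reagent) was preincubated 10 min at RT with compound (up to 57.5 uM final), then substrate plus GAPDH/TPI/NAD/arsenate coupling system with diaphorase/resazurin was added; resorufin fluorescence (525/598 nm) was read after 20 min.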
LmPK inh: qHTS Assay for Inhibitors of Leishmania Mexicana Pyruvate Kinase (LmPK); Potency, µM (titrated, usually from 57.5 µM), without a hit: top-dose activity change, negative = inhibition, actives largely listed as inhibitors; AID 1721, 2009; purified LmPK, Kinase-Glo ATP luminescence, 1 h; 0.37% of 290,000 active; Q27686; also: % is scaled to controls: 0 for no effect and ±100 for the full control effect
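0.1 nM LmPK, 0.5 mM PEP, 0.1 mM ADP; 50 mM imidazole pH 7.2, 7 mM MgCl2, 50 mM KCl; 1 h RT. Kinase-Glo luminescence readout, normalized to no-enzyme (full inhibition) and uninhibited wells.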
SARS PLP yeast: qHTS of Yeast-based Assay for SARS-CoV PLP. AID 485353, 2010. S. cerevisiae expressing SARS-CoV PLpro, growth rescue. 0.19% of 330,000 active. Potency, µM (highest dose often 32.9 µM), for inactives: at the top dose activity, positive = growth rescue, most hits filed as activators; calls by dose curve; also: 0% is about no effect; nearly all actives have a fitted effect of over 55% in size
RE007 growth inh: qHTS Assay for Inhibitors of the HIV-1 protein Vpr; AID 651644, 2012; 0.21% of 360,000 active; S. pombe RE007 Vpr strain, BacTiter-Glo ATP luminescence, 24 h; Potency, µM (top dose mostly 92.2 µM), for the others: top-dose activity change, negative = less growth, hits mostly inhibitors; active = well fitted falling curve with a large enough effect; inconclusive = small, poorly fitted or top-dose-only effect; inactive = no such curve, though single readings can be large or run the other way; also: % is scaled to controls: 0 for no effect and ±100 for the full control effect; nearly all actives have a fitted effect of over 50% in size
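Fission yeast strain RE007, carrying one chromosomally integrated HIV-1 vpr copy, was seeded at OD 0.01 in PMG+AL medium with 23 nL pinned compound. After 24 h at 30 °C and 99% humidity, viability was read by BacTiter-Glo luminescence.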
TbPYK inhibitor: qHTS of Trypanosoma Brucei Inhibitors | pyruvate kinase (Trypanosoma brucei), Q57TT1 | AID 624173, 2012 | Potency, µM (highest dose often 76.8 µM), for inactives: at the highest dose activity, negative = inhibition, most hits filed as inhibitors | TbPYK enzyme, Kinase-Glo Plus ATP luminescence, 45 min | 0.12% of 410,000 active; also: % is scaled to controls: 0 for no effect and ±100 for the full control effect; nearly all actives have a fitted effect of over 50% in size
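ADP (130 uM final) triggers the TbPYK reaction after compound addition; incubation is 45 min at room temperature. Kinase-Glo Plus is then added and luminescence imaged. Normalized data are fitted to concentration-effect curves.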
Giardia growth: qHTS Assay for Inhibitors of Fructose-1,6-bisphosphate Aldolase from Giardia Lamblia: Giardia lamblia growth inhibition | 5% of 1,500 active | Potency, µM (doses to about 57.5 µM), without a hit: top-dose activity change, negative = inhibition, actives largely listed as inhibitors | AID 2785, 2010 | Giardia lamblia trophozoite growth inhibition | shares compounds with Giardia FBPA inh-1;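 also: trophozoites exposed to compound for 48 h at 37 °C; % is scaled to controls: 0 for no effect and ±100 for the full control effect; nearly all actives have a fitted effect of over 70% in size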
Mammalian tox: qHTS Assay for Inhibitors of Fructose-1,6-bisphosphate Aldolase from Giardia Lamblia: Mammalian cellular toxicity; shares compounds with Giardia FBPA inh-1; Potency, µM (highest dose often 57.5 µM), without a hit: at the top dose viability change, negative = toxicity, most hits filed as inhibitors; mammalian cell viability counter-screen, qHTS; AID 2786, 2010; 4% of 1,500 active;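 also: Chinese hamster ovary cells used as mammalian cytotoxicity surrogate; viability measured as cellular ATP by luminescence; compound exposure lasted 48 h before reading; % is scaled to controls: 0 for no effect and ±100 for the full control effect; nearly all actives have a fitted effect of over 60% in size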
Giardia FBPA inh-2: qHTS Assay for Inhibitors of Fructose-1,6-bisphosphate Aldolase from Giardia Lamblia: Primary screen confirmation | shares compounds with Giardia FBPA inh-1 | purified Giardia aldolase enzyme activity, qHTS | Potency, µM (top dose mostly 57.5 µM), for inactives: top-dose activity change, negative = inhibition, actives largely listed as inhibitors | 5% of 1,500 active; also: % is scaled to controls: 0 for no effect and ±100 for the full control effect; nearly all actives have a fitted effect of over 45% in size
Rabbit FBPA inh: qHTS Assay for Inhibitors of Fructose-1,6-bisphosphate Aldolase from Giardia Lamblia: Rabbit FBPA Selectivity; shares compounds with Giardia FBPA inh-1; Rabbit muscle FBPA enzyme inhibition, selectivity counter-screen; Potency, µM (series often up to 57.5 µM), inactives show at the highest dose activity, negative = inhibition, actives largely listed as inhibitors; 4% of 1,500 active; AID 2794, 2010; also: % is scaled to controls: 0 for no effect and ±100 for the full control effect; nearly all actives have a fitted effect of over 60% in size
Target sequence (P00883 whole entry, looked up): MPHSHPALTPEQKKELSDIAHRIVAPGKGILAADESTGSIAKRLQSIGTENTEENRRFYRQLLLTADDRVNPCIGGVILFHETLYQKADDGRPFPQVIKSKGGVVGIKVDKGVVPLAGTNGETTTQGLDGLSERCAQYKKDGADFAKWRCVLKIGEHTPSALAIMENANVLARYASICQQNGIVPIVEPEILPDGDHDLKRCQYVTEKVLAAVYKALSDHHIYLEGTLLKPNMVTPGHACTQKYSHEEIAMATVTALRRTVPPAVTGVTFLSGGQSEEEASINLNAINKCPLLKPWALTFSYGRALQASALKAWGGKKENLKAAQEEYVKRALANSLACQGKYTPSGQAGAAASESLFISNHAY
GAPDH coupling: qHTS Assay for Inhibitors of Fructose-1,6-bisphosphate Aldolase from Giardia Lamblia: Coupling assay counterscreen confirmation. 6% of 1,500 active. GAPDH coupling enzyme counterscreen, biochemical, qHTS. AID 2795, 2010. Potency, µM (series often up to 57.5 µM), for the others: top-dose activity change, negative = inhibition, usual class: inhibitors. shares compounds with Giardia FBPA inh-1; also: % is scaled to controls: 0 for no effect and ±100 for the full control effect; nearly all actives have a fitted effect of over 55% in size
Starred values were filed as active, the others as inactive; ? = inconclusive; · = no result shown; [ ] = another dose, or the depositor's remark. In the library only some 1.1% were active in any assay of this set; here they are far more common. Unless noted, calls follow the shape of the dose curve; as a rule, active = well fitted curve in the direction sought with a large enough effect; inconclusive = small, poorly fitted or top-dose-only effect, or another doubt; inactive = no such curve, though single readings can be large; an effect the other way counts as inactive or inconclusive. Potency is read from the fitted curve at half-maximal effect.

SMILES	Giardia FBPA inh-1	LmPK inh	SARS PLP yeast	RE007 growth inh	TbPYK inhibitor	Giardia growth	Mammalian tox	Giardia FBPA inh-2	Rabbit FBPA inh	GAPDH coupling
Cn1c(=O)c2c(nc(NN=C3CCCC3)n2C)n(C)c1=O	16µM*	-4%	-2%	-21%	-1%	11%	-4%	-12%	2%	-4%
CCOc1ccc(CNc2ccc(N3CCCC3)cc2)cc1	0.5µM*	1%	-6%	-25%	-20%	-14%[38.3 µM]	-11%	?	?	?
Cc1ccc(N2CC(C(=O)NCc3nnnn3-c3ccc(C)c(C)c3)CC2=O)cc1C (stereo unspecified)	·	·	·	·	-10%	·	·	·	·	·
CCc1ccccc1NC(=O)N1CCc2cc(OC)c(OC)cc2C1CC(=O)OC (stereo unspecified)	·	·	·	·	3%	·	·	·	·	·
Cc1ccc(OCC(=O)Nc2ccc3nc(SCC(=O)N4CCCC4)sc3c2)cc1	·	·	·	·	-10%	·	·	·	·	·
COc1ccc(CN2CCN(Cc3ccco3)CC2)c(OC)c1	13µM*	-2%	-1%	2%	5%	?	-2%	-1%	4%	5%
C[C@H](NC(=O)c1cc2c(cn1)[nH]c1ccccc12)C(=O)O	-19%	-12%	0%	-20%	?	-1%[38.3 µM]	-9%	-12%	-5%	-7%
CCC1Oc2ccccc2N(CC(=O)NCCN2CCc3ccccc3C2)C1=O (stereo unspecified)	16µM*	3%	-17%	1%	-7%	-22%	18%	6%	9%	1%
COc1cccc(N=Nc2c(C)[nH]n(-c3ccccc3)c2=O)c1	3.5µM*	3%	-4%	-7%	0%	-16%[38.3 µM]	-3%	-11%	5%	-5%
COc1cc(C(=O)O[C@@H]2CC3CC[C@]2(C)C3(C)C)ccc1O	-6%	·	·	·	·	·	·	·	·	·
COc1cc(CN2CCN(S(=O)(=O)c3ccc(F)cc3)CC2)cc(OC)c1OC	?	9%	?	-12%	-1%	·	·	·	·	·
CCCn1nnc(NC(=S)NC(=O)CC)n1	5.6µM*	3%	10%	5%	3%	?	-5%	-1%	1%	4%
CCN(CC)C(=S)NC(=O)c1cc(OC)c(OC)c(OC)c1	18µM*	0%	0%	10%	-17%	8%	-5%	0%	6%	2%
COc1ccc(-c2nc3ccccc3s2)cc1NC(=O)c1ccc(C#N)cc1F	·	·	·	·	-1%	·	·	·	·	·
COc1ccc(-n2c(CCc3ccccc3)n[nH]c2=S)cc1	0%	-8%	0%	-4%	?	·	·	·	·	·
COC(=O)c1c(NC(=O)c2ccc(S(=O)(=O)N3CCC(C)CC3)cc2)sc2c1CCN(C)C2	·	·	·	·	0%	·	·	·	·	·
CNC(=S)NNC(=O)COc1ccccc1C	-11%	9%	-8%	2%	-5%	·	·	·	·	·
Cc1ccc2c(c1)C(c1ccc(F)cc1)N(C(=O)c1cccc(C(F)(F)F)c1)CC(=O)N2 (stereo unspecified)	·	·	·	·	4%	·	·	·	·	·
Cc1oc(-c2cccc(Cl)c2)nc1CS(=O)(=O)CC(=O)NCc1ccccc1Cl	·	·	·	·	4%	·	·	·	·	·
Cc1nc(SCC(=O)c2ccccc2)n[nH]1	13µM*	9%	7%	-7%	6%	11%	-11%	5%	10%	3%
O=C(CNCc1cccnc1)Nc1cc(C(F)(F)F)ccc1N1CCOCC1	7.9µM*	-16%	1%	6%	-13%	?	-11%	-3%	-4%	4%
Fc1ccc(/C=N/Nc2nccnc2Cl)cc1	?	?	-8%	-27%	?	·	·	·	·	·
CC1CN(S(=O)(=O)c2ccc(C(=O)Nc3nnc(-c4ccco4)o3)cc2)CC(C)O1 (stereo unspecified)	18µM*	2%	1%	5%	-8%	-8%	20%	21%	13%	7%
CC(=O)Oc1cccc(N2C(=O)C3C(C2=O)C2C=CC3C23CC3)c1 (stereo unspecified)	3%	-3%	-1%	-1%	-25%	·	·	·	·	·
COc1cc(/C=N/n2c(=S)[nH]nc(C)c2=O)cc([N+](=O)[O-])c1O	16µM*	1%	0%	-6%	-6%	?	-4%	2%	-9%	4%
C[C@H](NC(=O)[C@H]1N2C(=O)c3ccccc3C2SC1(C)C)C(=O)N1CCCCC1 (stereo partly specified)	20µM*	-1%	8%	-3%	-11%	16%	6%	-14%	-11%	?
O=C(NC(=S)Nc1ccccc1Br)c1cccnc1	6.3µM*	-3%	0%	1%	5%	?	-9%	-7%	5%	-1%
COc1ccc(/C=N/n2c(-c3n[nH]c4c3CCC4)n[nH]c2=S)cc1	-6%	-19%	-1%	0%	?	·	·	·	·	·
O=C(NC(=S)Nc1ccc(CN2CCOCC2)cc1)c1cccc(F)c1	11µM*	-2%	-6%	-13%	-2%	-11%	7%	-4%	9%	7%
CCOc1ccc2[nH]c(S(=O)(=O)CC)nc2c1Cl	3.5µM*	-2%	·	4%	3%	-18%[38.3 µM]	1%	-11%	-3%	1%

High-throughput results: PubChem BioAssay, National Center for Advancing Translational Sciences (NCATS)
